TRPV1 PAM = potentiators of human vanilloid receptor 1 (TRPV1); Q8NER1; potentiation, % at 8.33 µM; actives 0.02% (n = 320,000); TRPV1-expressing cells, Fluo-8 calcium influx, capsaicin EC20 potentiation; in the data active means potentiation above about 80%; inconclusive means between about 30% and that limit; further: 0% is about no effect
Target sequence (Q8NER1 whole entry, looked up): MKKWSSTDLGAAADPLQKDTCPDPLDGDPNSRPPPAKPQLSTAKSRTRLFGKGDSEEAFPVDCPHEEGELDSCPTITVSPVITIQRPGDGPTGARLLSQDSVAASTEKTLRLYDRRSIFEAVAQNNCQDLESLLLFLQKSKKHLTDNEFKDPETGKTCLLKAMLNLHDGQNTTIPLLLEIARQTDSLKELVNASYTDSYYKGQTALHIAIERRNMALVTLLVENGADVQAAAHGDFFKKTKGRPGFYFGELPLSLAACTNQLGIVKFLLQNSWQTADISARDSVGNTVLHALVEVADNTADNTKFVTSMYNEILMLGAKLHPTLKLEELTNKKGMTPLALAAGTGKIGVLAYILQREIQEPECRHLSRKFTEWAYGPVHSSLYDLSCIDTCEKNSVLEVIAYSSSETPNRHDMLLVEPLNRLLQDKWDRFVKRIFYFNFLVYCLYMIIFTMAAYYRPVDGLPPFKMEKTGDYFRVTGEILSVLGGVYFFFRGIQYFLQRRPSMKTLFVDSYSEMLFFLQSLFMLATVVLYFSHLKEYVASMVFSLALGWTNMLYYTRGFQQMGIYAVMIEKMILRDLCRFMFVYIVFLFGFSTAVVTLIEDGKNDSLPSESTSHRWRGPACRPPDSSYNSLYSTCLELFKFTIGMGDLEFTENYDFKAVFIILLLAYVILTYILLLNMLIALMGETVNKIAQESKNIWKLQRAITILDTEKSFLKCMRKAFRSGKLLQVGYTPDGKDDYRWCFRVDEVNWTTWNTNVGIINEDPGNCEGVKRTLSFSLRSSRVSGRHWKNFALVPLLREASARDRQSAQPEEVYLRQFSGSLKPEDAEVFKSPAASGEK
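TRPV1-expressing cells were cultured overnight at 35.5C and loaded with Fluo-8 calcium dye for 40 to 90 min at room temperature. After a 10 s baseline, compound was added and calcium influx was read kinetically for 3 min (ex 480/em 520 nm).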
D1 agonist = activates the human D1 dopamine receptor. P21728. HEK293 T-REx D1 cells, calcium flux, agonist mode. activation, % at 2 µM. actives 1% (n = 360,000); in the data active means activation above about 30%; further: 0% is about no effect
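Tetracycline-induced HEK293 TREx D1 cells, force-coupled to calcium signalling, were dye-loaded with a no-wash calcium kit. Compound was pin-added after a 10 s baseline. Fluorescence was read kinetically at 1 cycle/s for 180 s, with calcium rises flagged as agonism.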
D1 antag = blocks dopamine activation of the human D1 receptor | P21728 | activity change, negative = inhibition, % at 10 µM | actives 3.2% (n = 360,000) | AID 504652 | HEK293 TREx D1 cells, calcium flux, dopamine EC80; stronger effect = lower value; in the data active means activity change below about -30%; further: on the % scale 0 is the no-effect control and ±100 the full control effect
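Calcium flux readout: force-coupled, inducible Hek293 Trex D1 line, cells induced overnight at 30 C with tetracycline, dye-loaded 30–90 min at RT. Antagonism scored against EC80 dopamine challenge given 180 s after compound.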
TRPV1 agonist = human TRPV1 agonism; Q8NER1; AID 540275; activation, % at 8.33 µM; TRPV1-expressing cells, Fluo-8 calcium influx, agonist mode; actives 0.19% (n = 320,000); in the data active means activation above about 80%; inconclusive means between about 30% and that limit; further: 0% is about no effect
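TRPV1-expressing cells were cultured overnight at 35.5C and loaded with Fluo-8 calcium dye for 40 to 90 min at room temperature. After a 10 s baseline, compound was added and calcium influx was read kinetically for 3 min (ex 480/em 520 nm).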
D1 potentiator = enhances dopamine response at the human D1 receptor. P21728. AID 504651. HEK293 TREx D1 cells, calcium flux, dopamine EC20 potentiation. potentiation, % at 10 µM. actives 0.036% (n = 360,000); in the data active means potentiation above about 30%; further: 0% is about no effect
* hit, by the source's call; ? = inconclusive; . = no result shown; ! = not active in a repeat. Only some compounds are listed: those with a hit (about 4.2% of all), similar ones and a draw of the others.

SMILES	TRPV1 PAM	D1 agonist	D1 antag	TRPV1 agonist	D1 potentiator
COc1ccc(-c2nc(CN(Cc3cnn(C)c3)C(C)C)c(C)o2)c(OC)c1	5.2	0.5	-31.1*	1.5	-1.5
CN1/C(=C\C=C(/C#N)C(=O)Nc2ccccc2F)C(C)(C)c2ccccc21	2.7	277.1*	-18.1	?	4.2
CCCCc1cc(=O)oc2cc(C)cc(O)c12	-8.1	18.1	-34.7*	14.7	-8.6
Cc1cc(N2CCOCC2)ccc1/C=C\[N+](=O)[O-]	2.2	47.3*	11.2	4.4	-2.4
COc1ccc(C2c3cccn3CCN2S(=O)(=O)c2ccc([N+](=O)[O-])cc2)cc1 (stereo unspecified)	.	-0.8	.	.	-2.8
N#Cc1c(F)cccc1N1CCN(Cc2ccc3c(c2)OCO3)CC1	11.5	8.4	-37.1*	12.1	.
O=C(NCc1ccccn1)NC12CC3CC(CC(C3)C1)C2	-23.9	2.4	-82.3*	-16.4	-4.5
CCOC(=O)CCC(=O)Nc1nnc2n1CCS2	.	1.4	1.0	.	0.9
CCOC(=O)c1ccc(NC(=S)Nc2cccc(N)n2)cc1	.	1.5	-34.2*	.	-3.7
COc1ccccc1OCCCCn1c(-c2ccc(Cl)cc2)nc2ccccc2c1=O	.	-0.3	1.6	.	-3.4
O=C(Nc1ccc(Cl)cc1)N1CCC(c2nc(-c3ccc(F)cc3)no2)CC1	-18.6	21.4	-49.9*	?	-9.1
COc1cccc(C(=O)NCc2cn3ccccc3n2)c1	.	2.1	-18.0	.	1.3
CCc1ccc(CNC(=O)c2ccc3c(c2)nc2n3CCCCC2)cc1	.	0.5	10.1	.	-0.8
O=S(=O)(c1ccccc1)N1CCN(C(=S)Nc2ccc(F)cc2)CC1	19.8	3.2	0.2	?	-2.2
COc1ccc(C(=O)NCCn2cc(SCC(=O)NCCc3ccc(OC)c(OC)c3)c3ccccc32)cc1	.	0.4	2.9	.	-0.5
O=C(Nc1ccc2cn[nH]c2c1)c1c(Cl)cccc1Cl	-6.0	0.4	2.3	-1.0	-0.2
O=C(O)/C=C\C(=O)Nc1ccc(Oc2ccccc2)cc1	4.0	-0.1	-62.6*	0.8	-6.2
CSC1=C(C#N)C(c2ccccc2Cl)C2=C(CCCC2=O)N1 (stereo unspecified)	3.4	2.9	7.5	-2.4	1.9
O=C(CCN1CCC(c2ccccc2)C1)c1cccs1 (stereo unspecified)	25.2	-0.8	0.2	-0.1	-2.4
Cc1ccc2c(c1)N(C(=O)N1CCC(C(=O)Nc3cccc(F)c3)CC1)CCO2	.	-0.5	7.2	.	0.6
Clc1ccc(/C=N/NC2=Nc3cccc4cccc2c34)cc1	3.7	6.7	-33.1*	-1.0	-8.3
CCN(C(=O)CCc1ccccc1)C1CCCCC1	-17.5	1.5	3.7	27.9	-0.5
S=C(NCc1ccccc1)Nc1ccncc1	-3.1	7.7	-55.9*	?	-17.4
O=C(CSc1ncn[nH]1)Nc1cccc(S(=O)(=O)N2CCCCCC2)c1	12.1	9.1	-35.7*	-3.6	-6.3
Cc1ccc(NC(=O)CN2CCN(S(=O)(=O)c3cccs3)CC2)cc1S(=O)(=O)N(C)C	-4.7	4.6	-35.9*	1.2	-10.2
SMILES	TRPV1 PAM	D1 agonist	D1 antag	TRPV1 agonist	D1 potentiator
O=[N+]([O-])c1cc([N+](=O)[O-])c(Oc2c(F)ccc(F)c2F)cc1NN1CCCCC1	8.1	-0.1	-17.8	80.2*	-8.8
CCc1cc(C(=O)N2CCCC(CCC(=O)N3CCN(c4ccccn4)CC3)C2)no1 (stereo unspecified)	14.9	0.6	-5.3	-3.6	-7.4
Cc1onc(-c2ccccc2)c1C(=O)NC(=S)NNC(=O)c1ccc(O)cc1O	4.8	2.4	-17.7	-4.9	2.9
O=C(CCn1cnnn1)N1CCCC(Nc2ccc(F)cc2)C1 (stereo unspecified)	12.3	10.6	-35.2*	1.1	-3.7
Cc1ccc(NC(=O)c2cnn(-c3ccccc3)c2C)cc1	-8.9	3.2	3.7	11.4	-17.5
Cc1ccc(C(=O)Nc2ccc(N3CCN(C)CC3)cc2)cc1	1.4	3.1	1.7	7.8	-4.3
CN1CCC(N(CCc2ccccc2)C(=O)CCC(=O)O)CC1	-0.8	3.1	-31.5*	-2.0	5.5
COc1ccccc1C1c2[nH]c3ccccc3c2CCN1Cc1cnc(C)s1 (stereo unspecified)	0.0	0.6	1.8	1.3	2.4
COC(=O)c1cc2sc(C)cc2n1Cc1ccc(Br)cc1F	.	4.5	18.4	.	5.4
Cc1cc(C)c(NC(=O)c2ncoc2-c2ccco2)c(C)c1	.	7.9	10.1	.	2.6
Fc1ccc(NC(=S)N2N=CCC2c2ccccc2)cc1 (stereo unspecified)	17.4	77.2*	-2.3	-5.4	-4.2
CCOc1ccc(NC(=O)NCCN2CCN(c3ccccc3F)CC2)cc1	21.9	4.2	-60.8*!	8.6	-23.0
O=C(Cc1ccccc1)Nn1c(O)c(/C=C2\C=Nc3ccccc32)sc1=S	13.4	99.4*	17.2	16.4	5.3
Cc1ccc(NC(=O)C(=O)NC2CCCCC2)cc1	16.9	2.2	-13.5	0.3	12.2
CCN(CC)c1ccc(NC(=O)C2COc3ccc(OC)cc3C2)c(C)c1 (stereo unspecified)	.	4.8	-7.0	.	-1.4
CCCCN(CC)C(=O)Cn1cc2c(n1)-c1c(oc(C(=O)N3CCCC3)c1C)CC2	.	-0.7	0.6	.	-4.0
Nc1c2c(nc3ccn(Cc4ccccc4)c(=O)c13)CCC2	2.4	1.7	-12.0	1.4	-6.8
Cc1oc2c(c1C(=O)NCc1cccc(Br)c1)C1=NCCN1C=N2	.	-1.3	38.3	.	-5.7
CCOC(=O)c1cc(-c2ccccc2)n(CC(=O)N(C)c2ccc(OC)cc2)c1C	.	1.7	3.0	.	-2.2
COc1ccc(C(C)NC(=O)C2CCCO2)cc1OC (stereo unspecified)	-0.3	1.8	8.1	0.0	1.6
COc1ccc(CCNc2oc(COc3ccc(Br)cc3)nc2C#N)cc1OC	5.8	1.6	-32.5*	2.7	.
O=C(N/N=C/c1cc(Cl)cc([N+](=O)[O-])c1O)c1ccccc1NS(=O)(=O)c1cccs1	28.2	4.0	-30.4*	-7.2	-3.0
COc1ccc(C(=O)NC2CC3CCCC(C2)N3Cc2ccccc2)cc1OC (stereo unspecified)	1.3	1.9	-33.0*	-3.0	-2.4
COc1cccc(NC(=O)Cn2cc(S(=O)(=O)Cc3ccccc3F)c3ccccc32)c1	.	6.6	-1.3	.	-0.6
CC(C)(C)c1ccc(S(=O)(=O)N(CCCN2CCOCC2)Cc2cccs2)cc1	0.7	8.9	-33.0*	?	-15.2
COc1cccc(C(=O)N2c3cc(C)ccc3C(C)(c3ccccc3)CC2(C)C)c1 (stereo unspecified)	.	-0.4	-0.3	.	1.9
O=C(CCn1ccc2cc(S(=O)(=O)N3CCCC3)ccc21)NCc1ccccc1F	-22.1	4.6	-31.3*!	?	-2.0
Cc1ccc(SCc2ccc(C(=O)Nc3ccccc3C(=O)NC(C)C)cc2)cc1	2.8	10.7	-6.6	-4.6	16.6
COc1cc2[nH]c(C(=O)Nc3ccc(F)cc3)cc2c(OC)c1OC	-5.6	1.1	-28.5	86.1*	-8.0
